Compounds with a hit are over-represented: about 2.9% of the library has one in this group of screens.
S1P3 antagonist: blocks the human S1P3 receptor | 0.27% of 170,000 active | Q99500 | CHO S1P3 NFAT-BLA reporter, FRET fluorescence, antagonist mode | AID 485 | inhibition, % at 4.98 µM;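 active = inhibition above the plate cutoff, the mean inhibition of test wells on that plate plus 3 SD, cut at about 28% in these data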;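 note: cells challenged with S1P at its EC80 of 0.8 µM; blue over green emission ratio from cleaved BLA substrate after 4 h stimulation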
HSF-1 act: increases HSF-1 driven luciferase reporter signal | NIH3T3-HGL HSF-1 luciferase reporter, MG132, 8 h; 100% = twice DMSO control signal | activation, % at 9 µM | 1.7% of 300,000 active;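 active = mean replicate activation of at least 50% with a set share of replicates each reaching 50%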
S1P4 ag: agonists of human S1P4 receptor; O95977; S1P4-expressing cell line, agonist reporter assay; 0.35% of 220,000 active; activation, % at 4.98 µM; in the data active = activation above about 11%
Target sequence (O95977 whole entry, looked up): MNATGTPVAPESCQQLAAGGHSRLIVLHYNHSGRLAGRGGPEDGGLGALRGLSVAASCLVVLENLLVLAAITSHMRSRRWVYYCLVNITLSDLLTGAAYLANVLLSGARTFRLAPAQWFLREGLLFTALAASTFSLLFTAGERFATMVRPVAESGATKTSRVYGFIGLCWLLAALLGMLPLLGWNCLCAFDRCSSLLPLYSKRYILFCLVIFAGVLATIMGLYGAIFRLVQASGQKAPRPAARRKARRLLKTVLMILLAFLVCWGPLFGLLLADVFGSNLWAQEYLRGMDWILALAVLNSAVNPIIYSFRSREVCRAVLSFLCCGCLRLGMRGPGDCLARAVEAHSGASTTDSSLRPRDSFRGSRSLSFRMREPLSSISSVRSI
Hsp70 act: switches on Hsp70 transcription | activation, % at 10 µM | 0.04% of 200,000 active | AID 1203 | HeLa Hsp70 promoter luciferase reporter, luminescence; scaled: vehicle 0, proteasome-inhibitor control 100%;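 active = activation above the mean across all tested compounds plus 3 SD, cutoff set per campaign, cut at about 5.5% in these data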
HSF1 inhib: HSF1 inhibition | 0.77% of 300,000 active | activity change, negative = inhibition, % at 7.5 µM (by protocol) | AID 2098 | NIH3T3-HGL HSE-luciferase, MG132-induced, luminescence 8 h; hits give low values;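 active = more than half of replicate wells show activity change below -50%, luminescence cut by over half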;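 note: luciferase reports HSF-1 transcriptional activity via heat shock element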
S1P4 antagonist: human S1P4 receptor antagonism; O95977; 0.26% of 220,000 active; S1P4-expressing cells, antagonist mode, reporter read-out; inhibition, % at 4.98 µM; AID 1510; in the data active = inhibition above about 29%
Large screens that a line does not name were inactive.

CSc1ccccc1NC(=O)C1CC(c2ccccc2O)=NO1 (stereo unspecified)	S1P3 antagonist 82.2
Cc1[nH]c(C)c(S(=O)(=O)N2CCN(c3cccc(Cl)c3)CC2)c1C(=O)N1CCCCC1	none (no result: S1P3 antagonist, S1P4 ag, Hsp70 act, S1P4 antagonist)
CC(=O)Nc1ccc(NC(=O)C2CCCCN2S(=O)(=O)c2ccc(C(C)(C)C)cc2)cc1 (stereo unspecified)	none (no result: S1P3 antagonist, S1P4 ag, Hsp70 act, S1P4 antagonist)
O=C(Nc1ccc(-c2csnn2)cc1)C(Cl)(Cl)Cl	none (no result: Hsp70 act)
Cc1ccc(N(Cc2ccccc2)C(=O)c2cc(S(=O)(=O)N3CCOCC3)ccc2C)cc1	none (no result: S1P3 antagonist, S1P4 ag, Hsp70 act, S1P4 antagonist)
O=C(N/N=C/c1ccc(C(F)(F)F)cc1)c1ccc(O)cc1	none
CCN(CC)S(=O)(=O)c1ccc(NN=c2c(=O)c3ccccc3c2=O)cc1	none (no result: Hsp70 act)
Cc1cccc(/C=C/C(=O)c2ccc(NC3=NCCCS3)cc2)c1	HSF-1 act 74
COc1ccc(-c2nc3ccccc3n2OCC(=O)O)cc1	none
COc1ccc(CCNC(=O)c2ccc(CNS(=O)(=O)c3cccc(Cl)c3)cc2)cc1OC	HSF-1 act 60
S=C(Nc1ccccc1)Nc1ccc(Cl)cn1	HSF-1 act 78
Cc1cccc(-n2ncc3c(Nc4ccc(F)cc4)ncnc32)c1	HSF-1 act 51.3 (no result: S1P4 ag, Hsp70 act, S1P4 antagonist)
CC(C)c1ccc(NC(=O)Cn2cccc2C2=NC(c3ccccc3)CO2)cc1 (stereo unspecified)	none
COc1ccc(C)cc1NC(=O)Cn1c(=O)oc2ccccc21	none (no result: S1P3 antagonist, S1P4 ag, Hsp70 act, S1P4 antagonist)
COc1cccc(NC(=O)CSc2nnc(-c3cc(C)n(-c4ccccc4)c3C)o2)c1	HSF1 inhib -53
O=c1cc(Cn2ccnc2)c2cc(O)ccc2o1	none (no result: S1P3 antagonist, S1P4 ag, Hsp70 act, S1P4 antagonist)
O=C(COC(=O)C1CC1)Nc1ccc(Oc2ccccc2)cc1	none
O=C(NCCCc1ccccn1)C1CCC(=O)N(Cc2cccc(F)c2)C1 (stereo unspecified)	none (no result: S1P3 antagonist, S1P4 ag, Hsp70 act, S1P4 antagonist)
Cc1cccc(Nc2nc3ccccc3s2)c1C	HSF-1 act 125.2
COc1ccc(Nc2nc(NCCN3CCOCC3)nc(Nc3ccc(OC)cc3)n2)cc1	none (no result: S1P3 antagonist, S1P4 ag, Hsp70 act, S1P4 antagonist)
O=C(Nc1ccc(Br)cc1)c1cnc[nH]1	none (no result: S1P3 antagonist, S1P4 ag, Hsp70 act, S1P4 antagonist)
Clc1cc(Cl)c(OCc2nc(-c3ccccn3)no2)cc1Cl	HSF-1 act 109.8
Cc1ccc(CNC(=O)[C@H](C)N2C(=O)N3CCc4c([nH]c5ccccc45)[C@@]3(C)C2=O)cc1	HSF-1 act 97.4 (no result: S1P3 antagonist, S1P4 ag, Hsp70 act, S1P4 antagonist)
CCc1nnc(NC(=O)c2ccc(COc3ccccc3)o2)s1	none
Cc1ccnc(NC(=O)c2ccc([N+](=O)[O-])s2)c1	HSF-1 act 69.7 (no result: S1P3 antagonist, S1P4 ag, Hsp70 act, S1P4 antagonist)
COc1cc(/C=N/Nc2ccc(Cl)c(C(=O)O)c2)ccc1OC(=O)c1ccccc1F	none (no result: S1P3 antagonist, S1P4 ag, Hsp70 act, S1P4 antagonist)
c1ccc(-n2ncc3c(N4CCCCC4)ncnc32)cc1	none
CC1CC(C)CN(c2ncnc3c2cnn3-c2ccc(Cl)cc2)C1 (stereo unspecified)	HSF1 inhib -52
C=CCn1c(C)nc2c(sc3nc4c(cc32)COC(C)(C)C4)c1=O	HSF-1 act 53 (no result: Hsp70 act)
CCOc1ccc(N=Nc2ccc(O)c3ncccc23)cc1	HSF-1 act 89.3 (no result: S1P3 antagonist, S1P4 ag, Hsp70 act, S1P4 antagonist)
COc1ccc(N=CC2=C(O)c3ccccc3C2=O)c(OC)c1	HSF1 inhib -72.8 (no result: S1P3 antagonist)
COc1ccc(C(=O)Nc2cc(C(F)(F)F)ccc2-n2cnc3ccccc32)cc1	HSF-1 act 65.1
COc1ccc(CCNC(=O)C/C(C)=N/NC(=O)c2ccc([N+](=O)[O-])cc2Cl)cc1OC	none (no result: S1P3 antagonist, S1P4 ag, Hsp70 act, S1P4 antagonist)
COc1ccc(S(=O)(=O)N/N=c2\oc3c(OC)cccc3cc2S(=O)(=O)c2ccc(C)cc2)cc1OC	HSF-1 act 85.8
Cc1onc(-c2ccc(Cl)cc2Cl)c1C(=O)/C=C/N(C)C	none (no result: Hsp70 act)
C/C(CC(=O)Nc1ccc(C)c(Cl)c1)=N\NC(=O)c1ccco1	none
CC(=O)Nc1ccc(CN2CCCC(C(=O)c3cccc(C(F)(F)F)c3)C2)cc1 (stereo unspecified)	none
COc1ccccc1NC(=O)Nc1nc(CC(=O)Nc2cc(F)ccc2F)cs1	none (no result: S1P3 antagonist, S1P4 ag, Hsp70 act, S1P4 antagonist)
CC(NC(=O)[C@H](C)NC(=O)[C@@H]1CSC2c3ccccc3C(=O)N21)c1ccccc1 (stereo partly specified)	none (no result: S1P3 antagonist, S1P4 ag, Hsp70 act, S1P4 antagonist)
S=C(Nc1ccccc1)N1CCCCCC1	HSF-1 act 55 (no result: S1P3 antagonist)
Cc1ccc(C)c(C(=O)OCC(=O)N(C)c2ccccc2)c1	none (no result: S1P3 antagonist, S1P4 ag, Hsp70 act, S1P4 antagonist)
CCOC(=O)Cc1csc(NC(=O)NC2(C(F)(F)F)Oc3cc(Cl)c(Cl)cc3O2)n1	HSF1 inhib -56.9 (no result: S1P3 antagonist)
Cc1noc(C)c1C(=O)N1CCC(C(=O)c2ccccc2)CC1	HSF1 inhib -61.7 (no result: Hsp70 act)
O=c1c2ccccc2[nH]c(=S)n1CCCN1CCN(C2CCCCC2)CC1	S1P3 antagonist 70.3 (no result: HSF-1 act, HSF1 inhib)
COc1ccc(NC(=O)c2cc([N+](=O)[O-])ccc2O)cc1	HSF1 inhib -73.5
